Assay results reported in PubChem BioAssay AID588579 (National Center for Advancing Translational Sciences (NCATS), 2011).
“And” between values parts separate entries of the source, which are not always exact repeats. Identical values can stand only once. The campaign covered roughly 400,000 compounds. About 2,200 (0.55%) were called active. Inconclusive results (about 1%) are left out. The call rests on the fitted dose curve; in most records, active means well fitted inhibition curve with a large enough effect; inconclusive means small, poorly fitted or top-dose-only effect, or another doubt; inactive means no such curve, though single readings can be large or run the other way. Shown is part of a subset that was picked to be rich in actives. Entries that show only a call come without a potency. Some structures have more than one record in an assay (separate samples or runs), and their calls can disagree.

Each molecule was assayed against DNA polymerase kappa (Homo sapiens) (UniProt Q9UBT6) (assay: qHTS for Inhibitors of Polymerase Kappa). Details: purified Pol kappa, fluorescent DNA synthesis assay, 10 min; series mostly up to 60.1 µM.
Description: The processing and repair of DNA interstrand crosslinks (ICL) in eukaryotic cells are extremely complex, potentially involving multiple DNA repair and damage tolerance pathways, including homologous recombination, nucleotide excision repair, translesion synthesis (TLS), and cell cycle checkpoints.
To that end, in a collaboration between the Oregon Health & Science University and the NIH Chemical Genomics Center a 1536-well high-throughput screen was developed. This fluorescent screen was assayed against the NIH Molecular Libraries Small Molecule Repository (MLSMR) to discover inhibitors of Pol Kappa.
NIH Chemical Genomics Center [NCGC]
NIH Molecular Libraries Probe Centers Network [MLPCN]
Assay Submitter (PI): Stephen Lloyd, Oregon Health & Science University
Three microliters of reagents (buffer in column 3 and 4 as negative control and 10 nM Pol kappa in columns 1, 2, and 5-48) were dispensed into a 1536-well black solid-bottom plate. Compounds (23 nL) were transferred via Kalypsys pin tool equipped with 1536-pin array. The plates were then incubated for 15 min at room temperature, and 1 uL substrate (50 nM final concentration) were then added to start the reaction and kinetically read twice at 0 min and 10 min on the Viewlux reader
Potency means the concentration at half of the fitted maximal effect.

DNA polymerase kappa (Homo sapiens), sequence (Q9UBT6 whole entry, looked up): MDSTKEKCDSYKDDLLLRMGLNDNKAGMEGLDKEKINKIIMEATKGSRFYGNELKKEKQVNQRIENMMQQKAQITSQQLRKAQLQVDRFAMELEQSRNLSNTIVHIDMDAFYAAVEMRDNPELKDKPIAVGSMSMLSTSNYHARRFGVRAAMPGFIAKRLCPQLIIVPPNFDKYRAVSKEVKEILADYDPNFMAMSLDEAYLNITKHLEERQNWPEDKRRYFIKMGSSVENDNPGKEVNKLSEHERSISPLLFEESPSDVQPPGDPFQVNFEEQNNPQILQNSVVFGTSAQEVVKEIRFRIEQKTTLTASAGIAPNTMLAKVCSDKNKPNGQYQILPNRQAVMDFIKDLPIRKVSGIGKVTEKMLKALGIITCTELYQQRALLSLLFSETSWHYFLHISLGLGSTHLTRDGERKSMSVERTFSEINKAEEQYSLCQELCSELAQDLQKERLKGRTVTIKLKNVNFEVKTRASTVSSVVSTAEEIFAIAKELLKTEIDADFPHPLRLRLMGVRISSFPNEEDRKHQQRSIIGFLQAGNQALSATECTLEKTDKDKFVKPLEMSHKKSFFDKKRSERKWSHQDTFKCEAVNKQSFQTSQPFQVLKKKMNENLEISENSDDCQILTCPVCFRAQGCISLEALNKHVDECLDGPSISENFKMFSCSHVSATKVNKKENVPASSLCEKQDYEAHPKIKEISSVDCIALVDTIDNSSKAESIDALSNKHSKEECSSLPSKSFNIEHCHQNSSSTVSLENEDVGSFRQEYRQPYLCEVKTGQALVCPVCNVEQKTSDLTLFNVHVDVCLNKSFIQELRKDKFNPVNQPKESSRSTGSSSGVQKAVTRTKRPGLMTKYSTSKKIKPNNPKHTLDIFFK

Compound | Potency | activity, negative = inhibition
O=C1CC(=O)N(Cc2ccccc2)C(=O)N1CCCCCCN1C(=O)CC(=O)N(Cc2ccccc2)C1=O | 22.4 µM (active) | –
N[C@H](Cc1o[nH]c(=O)c1Cl)C(=O)O | inactive | –
CC(C)(Cc1c[nH]c2ccc(Cl)cc12)NCCOc1ccccc1OCC1CC1 | inactive | –
CN1CCN(C(=O)O[C@@H]2c3nccnc3C(=O)N2c2ccc(Cl)cn2)CC1 | inactive | –
C[C@@]12CC[C@H]3[C@@H](CC[C@]4(O)C[C@H](O)CC[C@@]34C=O)[C@]1(O)CC[C@@H]2C1=CC(=O)OC1 | – | -6.33% [at 12 µM] (inactive)
CCCCCCCCCCCCN=C(N)N | inactive | –
O=C(Nc1cccc(F)c1)N1CC[C@@]2(CCCN(C(=O)Oc3ccccc3)C2)C1 | inactive | –
C[C@]12O[C@H](C[C@@]1(O)C(=O)O)n1c3ccccc3c3c4c(c5c6ccccc6n2c5c31)CNC4=O | inactive | –
COc1ccc(N2C(=O)/C(=C/c3ccco3)C(=O)NC2=S)cc1 | 4.47 µM (active) | –
CCN1C[C@]2(COC)C(O)C[C@H](OC)[C@@]34C5C[C@]6(O)C(OC)C(O)[C@](OC(C)=O)(C5C6OC(=O)c5ccccc5)C(C(OC)C23)C14 (some centres undefined) | inactive | –
N[C@H](C(=O)O)c1cc(=O)[nH]o1 | inactive | –
CCN1C[C@]2(C)CC[C@H](O)[C@@]34[C@@H]5CC6[C@@H](OC)C[C@@](O)([C@@H]5[C@@H]6O)[C@H](C[C@@H]23)[C@H]14 | – | -3.02% [at 12 µM] (inactive)
COc1ccc2[nH]cc(CCNCc3ccc(Br)cc3)c2c1 | inactive | –
CC1=CC(=O)C2=C(C)C[C@H](O)[C@H]3[C@H](C)C(=O)O[C@@H]3C12 (some centres undefined) | inactive | –
CC[N+](C)(CC)CCC[n+]1c(-c2ccccc2)c2cc(N)ccc2c2ccc(N)cc21 | 6.31 µM (active) | –
O=C1NC(=O)N(c2ccccc2)C(=O)/C1=C/c1ccc([N+](=O)[O-])s1 | 31.6 µM (active) | –
Fc1ccc(C(OCCN2CCN(C/C=C\c3ccccc3)CC2)c2ccc(F)cc2)cc1 | inactive | –
CC(=O)[O][Sn]([c]1ccccc1)([c]1ccccc1)[c]1ccccc1 | inactive | –
CO[C@H]1[C@@H](O)[C@@H](C)O[C@H](O[C@H]2[C@H](Oc3cccc4c(O)c5c(=O)oc6ccc(C)c7c(=O)oc(c34)c5c67)O[C@H](C)[C@H](O)[C@@H]2O)[C@@H]1O | 35.5 µM (active) | –
C[C@@]12CCC3C(CC[C@@H]4CC(O)CC[C@@]34C)C1CCC2O (some centres undefined) | inactive | –
c1ccc(CN2CC[C@@]3(CCCNC3)C2)cc1 | inactive | –
N#Cc1cc(Br)c(O)c(Br)c1 | inactive | –

Compound | Potency | activity, negative = inhibition
CC(CCC(=O)O)C1CCC2C3C(O)C[C@@H]4CC(O)CC[C@@]4(C)C3CC[C@@]12C (some centres undefined) | inactive | –
O=C1CCc2cccc3c2N1CC3 | – | -11.9% [at 12 µM] (inactive)
CC[C@@H]1CN2CC[C@@H]1C[C@H]2[C@H](O)c1ccnc2ccc(OC)cc12 | inactive | –
CCN(CC)c1nc(C)cc(OP(=S)(OC)OC)n1 | inactive | –
CCCCCCCCc1[se]c2ccccc2c1Br | inactive | –
CC(C)(c1ccc(OC[C@@H]2CO2)cc1)c1ccc(OC[C@H]2CO2)cc1 | inactive | –
C[C@@H]1C[C@H]2CC[C@H](O2)[C@H](C)C(=O)O[C@@H](C)C[C@@H]2CC[C@@H](O2)[C@@H](C)C(=O)O[C@H](C)C[C@H]2CC[C@H](O2)[C@H](C)C(=O)O[C@@H](C)C[C@@H]2CC[C@@H](O2)[C@@H](C)C(=O)O1 | inactive | –
CN[C@@H]1C[C@H]2O[C@@](C)([C@@H]1OC)n1c3ccccc3c3c4c(c5c6ccccc6n2c5c31)C(=O)NC4 | inactive | –
Cc1cc(/C=C2/C(=O)NC(=O)N(Cc3ccco3)C2=O)c(C)n1-c1ccc(C(=O)O)cc1 | 50.1 µM (active) | –
C/C(=C\C=C/[C@@H](C)C(=O)O)[C@H]1CN[C@H](C(=O)O)[C@@H]1CC(=O)O | inactive | –
C[C@H]1C/C=C/[C@@H]2[C@@H]3O[C@]3(C)[C@@H](C)[C@H]3[C@H](Cc4ccccc4)NC(=O)[C@]32OC(=O)O/C=C/[C@](C)(O)C1=O | – | -10.2% [at 12 µM] (inactive)
N#CC(C#N)=Cc1cc(O)c(O)c([N+](=O)[O-])c1 | 2.82 µM (active) | –
Nc1ccc(-c2ccc(N)c(N)c2)cc1N | inactive | –
COc1cccc(N2C(=O)NC(=O)/C(=C\c3ccc([N+](=O)[O-])s3)C2=O)c1 | 25.1 µM (active) | –
COC([CH2][Hg])CNC(=O)c1ccccc1OCC(=O)O (centres undefined) | inactive | –
C=CCN1CCC2(C)c3cc(O)ccc3CC1[C@@H]2C (some centres undefined) | inactive | –
Cc1c(C(=O)O)cccc1-n1c(C)cc(/C=C2\C(=O)NC(=O)N(c3ccc4c(c3)OCO4)C2=O)c1C | 44.7 µM (active) | –
COc1ccc(C2Oc3c(I)c(OC)cc(OC)c3CC2O)cc1OC (centres undefined) | inactive | –
C=CCSSCC=C | inactive | –
CN(C)C[C@H]1CCCC[C@]1(O)c1cccc(O)c1 | inactive | –
CN=C(NC#N)NCCSCc1nc[nH]c1C | inactive and 28.2 µM (active) | –
NCCCCC(N)C(=O)O (centres undefined) | inactive | –

Compound | Potency | activity, negative = inhibition
c1ccc(N2CC[C@@]3(CCCNC3)C2)nc1 | inactive | –
CC(=O)OC1C2CCC3C1(CC(O)[C@@]1(O)[C@@H](CC(O)C1(C)C)[C@]3(C)O)C[C@@]2(C)O (some centres undefined) | inactive | –
CN(C)[C@@H]1C(=O)C(C(N)=O)=C(O)[C@@]2(O)C(=O)C3=C(O)c4c(O)cccc4[C@@](C)(O)C3CC12 (some centres undefined) | inactive | –
C[C@@H]1C[C@@H]2O[C@H]2/C=C\C=C\C(=O)Cc2c(Cl)c(O)cc(O)c2C(=O)O1 | 39.8 µM (active) | –
CN1[C@@H]2CC[C@H]1CC(OC(=O)c1cc(Cl)cc(Cl)c1)C2 (some centres undefined) | inactive | –
C[C@]12CC[C@@H]3c4ccc(O)cc4C[C@@H](CCCCCCCCCS(=O)CCCC(F)(F)C(F)(F)F)C3[C@@H]1CC[C@@H]2O (some centres undefined) | inactive | –
c1ccc2sc(SNC3CCCCC3)nc2c1 | inactive | –
Cc1cccc2c3c(ccc12)C1=C(C(=O)C3=O)C(C)CO1 (centres undefined) | 20 µM (active) | –
CC(C)(C)c1ccc(CN2C(=O)CN=C(c3ccccc3)c3ccccc32)cc1 | inactive | –
CCCCC/C=C\C/C=C\C/C=C\C/C=C\CCCCCC(=O)NCCO | inactive | –
COC1CC(OC2CC[C@@]3(C=O)C4CC[C@]5(C)C(C6=CC(=O)OC6)CC[C@@]5(O)C4CC[C@]3(O)C2)OC(C)C1O (some centres undefined) | inactive | –
CN(C)C1C(=O)C(C(N)=O)=C(O)[C@@]2(O)C(=O)C3=C(O)c4c(O)cccc4[C@@](C)(O)C3C[C@@H]12 (some centres undefined) | inactive | –
c1ccc(CCCCN2CCC(c3ccccc3)CC2)cc1 | inactive | –
CCCN(C/C=C/I)C1CCc2ccc(O)cc2C1 (centres undefined) | inactive | –
CC[C@]1(O)C(=O)OCc2c1cc1n(c2=O)Cc2cc3ccccc3nc2-1 | inactive | –
NC[C@H](O)c1ccc(O)cc1 | – | -4.18% [at 12 µM] (inactive)
CO[C@@H]1C[C@@H](C[C@H]2CC[C@H](C)[C@@H]([C@@H](C)C(=O)O)O2)O[C@]2(O[C@](C)([C@H]3CC[C@@](C)(C4OC([C@H]5O[C@@](O)(CO)[C@H](C)C[C@@H]5C)C[C@@H]4C)O3)C[C@H]2C)[C@@H]1C (some centres undefined) | inactive | –
O=C(N/N=C/c1ccc([N+](=O)[O-])o1)c1cc([N+](=O)[O-])cc([N+](=O)[O-])c1O | inactive | –
CC(C)(O)c1[se]c2ccccc2c1I | inactive | –
ClCCN(CCCl)c1ccc(C=Nc2ccc(/C=C/c3ccnc4ccccc34)cc2)cc1 | inactive | –
